Results filed as inconclusive are left out. Active and inactive are the calls of the source. Unless noted, calls come from the whole dose curve; as a rule, active = well fitted curve in the direction sought with a large enough effect in the repeat runs; inconclusive = weak or mixed curves; inactive = no such curve, though single readings can be large; an effect the other way counts as inactive or inconclusive.
Columns and labels:
[1] = qHTS assay for small molecules that induce genotoxicity in human embryonic kidney cells expressing luciferase-tagged ATAD5 (AID 651632); note: nearly all actives have a fitted effect of over 15% in size
How it was run: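 Genotoxicity read-out via ATAD5-luciferase: HEK293T cells, 16 hr compound incubation at 37C, Amplite detection.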

[2] = qHTS assay for small molecule agonists of the p53 signaling pathway - cell viability (AID 651633; calls by dose curve;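 note: p53RE-bla HCT reporter cells with a stable beta-lactamase p53 reporter; nearly all actives have a fitted effect of over 30% in size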)
How it was run: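 Viability counter-read: CellTiter-Glo luminescence (30 min, room temperature) in the same p53RE-bla plates. These plates had been exposed to compounds for 16 h at 37 C.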

[3] = qHTS assay for small molecules that induce genotoxicity in human embryonic kidney cells expressing luciferase-tagged ATAD5 - cell viability (AID 651634; calls by dose curve; note: nearly all actives have a fitted effect of over 25% in size)
How it was run: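 Live-cell protease activity (CellTiter-Fluor, fluorescence) indicates viability. HEK293T cells with luciferase-tagged ATAD5; 15.5 hr compound treatment at 37C.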

[4] = qHTS assay for small molecule disruptors of the mitochondrial membrane potential - cell viability (AID 720634; calls by dose curve;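 note: human HepG2 liver cancer cells; nearly all actives have a fitted effect of over 20% in size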)
How it was run: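 Human hepatoma HepG2 cells were treated for 1 hr with test chemicals, then given m-MPI dye and CellTiter-Glo. Cell viability reflects luminescence proportional to cellular ATP.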

[5] = qHTS assay to test for compound auto fluorescence at 590 nm (red) in HepG2 cells (AID 720674)
How it was run: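 Red autofluorescence (Ex/Em 540/590 nm, Rose Bengal sodium equivalents) was measured in HepG2 cells, 2,000 per well in MEM plus 10% FBS, plated overnight at 37 C. Readings were taken 1 hr after adding 23 nL compound or DMSO, at 37 C and 5% CO2.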

[6] = qHTS assay to test for compound auto fluorescence at 535 nm (green) in HepG2 cells (AID 720675)
[7] = qHTS assay to test for compound auto fluorescence at 460 nm (blue) in HEK293 cells (AID 720678)
How it was run: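 HEK293, 2,000 cells/well, 10% dialyzed FBS; attach 4-5 hr 37C; pin compound or DMSO; o/n 37C/5% CO2; fluorescence 405/460 nm; triamterene-equivalent units.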

[8] = qHTS assay to test for compound auto fluorescence at 590 nm (red) in HEK293 cells (AID 720679)
How it was run: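 Intensity at 540nm excitation and 590nm emission is reported as Rose Bengal sodium-equivalent autofluorescence. Measurements followed overnight exposure (37C, 5% CO2) of HEK293 cells, 2,000 per well, to 23 nL compound.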

[9] = qHTS assay to test for compound auto fluorescence at 535 nm (green) in HEK293 cells (AID 720680)
[10] = qHTS assay to test for compound auto fluorescence at 460 nm (blue) in HEK293 cell free culture (AID 720681)
How it was run: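 Blue fluorescence (Ex 405/Em 460 nm, triamterene-equivalent) was read immediately after pin transfer of compound or DMSO into medium (DMEM, 10% FBS) without cells.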

[11] = qHTS assay to test for compound auto fluorescence at 535 nm (green) in HEK293 cell free culture (AID 720682)
How it was run: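 Measurement is a direct plate read of green fluorescence (485 nm in, 535 nm out) after compound addition to serum-supplemented DMEM lacking cells, with fluorescein used to express intensities.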

[12] = qHTS assay to test for compound auto fluorescence at 590 nm (red) in HEK293 cell free culture (AID 720683)
How it was run: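 Red-channel autofluorescence of compounds in culture medium (DMEM, 10% FBS), no cells, measured at 540/590 nm. Rose Bengal sodium is the reference fluorophore for equivalence.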

[13] = qHTS assay to test for compound auto fluorescence at 590 nm (red) in HepG2 cell free culture (AID 720684)
How it was run: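 Steps: dispense MEM/10% FBS medium, no cells; pin compound or DMSO vehicle; read red channel, Ex/Em 540/590 nm. Output given as Rose Bengal sodium equivalents.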

[14] = qHTS assay to test for compound auto fluorescence at 460 nm (blue) in HepG2 cells (AID 720687)
How it was run: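 Blue-channel autofluorescence (Ex/Em 405/460 nm, triamterene-equivalent) was measured after 1 hr compound exposure at 37 C, 5% CO2. Cells were HepG2, plated overnight at 37 C in MEM plus 10% FBS.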

[15] = target: Glucocorticoid receptor (Homo sapiens) (UniProt P04150); test: qHTS assay to identify small molecule agonists of the glucocorticoid receptor (GR) signaling pathway (AID 720691; active = well fitted activation curve with a large enough effect in the signal ratio in the repeat runs, not every such curve was filed as active; the % refers to the signal ratio); conditions: GR-bla HeLa, beta-lactamase reporter ratio, 18 h; activation: at 62.4 µM (top of the series) unless noted
How it was run: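 Beta-lactamase reporter activity, read as fluorescence intensity, was measured in GR-bla HeLa cells exposed to compounds for 18 h at 37 C and then loaded with LiveBLAzer B/G FRET substrate for 2 h at room temperature.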

[16] = qHTS assay to test for compound auto fluorescence at 460 nm (blue) in HepG2 cell free culture (AID 720685)
How it was run: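 Compound (23 nL) or DMSO pinned into cell-free MEM with 10% FBS; blue fluorescence read at 405/460 nm excitation/emission, expressed as auto-fluorescence equivalency to triamterene.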

[17] = qHTS assay to test for compound auto fluorescence at 535 nm (green) in HepG2 cell free culture (AID 720686)
[18] = target: Glucocorticoid receptor (Homo sapiens) (UniProt P04150); test: qHTS assay to identify small molecule antagonists of the glucocorticoid receptor (GR) signaling pathway (AID 720692; active = well fitted inhibition curve with a large enough effect in the signal ratio in the repeat runs, not every such curve was filed as active; the % refers to the signal ratio)
How it was run: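 Fluorescence from cleaved LiveBLAzer B/G FRET substrate reports GRE-driven beta-lactamase in HeLa cells; compounds are tested against 5 nM dexamethasone (final) over 18 h at 37 C, substrate incubation 2 h at room temperature.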

Measured: Potency

Sequence of Glucocorticoid receptor (Homo sapiens) (P04150 whole entry, looked up): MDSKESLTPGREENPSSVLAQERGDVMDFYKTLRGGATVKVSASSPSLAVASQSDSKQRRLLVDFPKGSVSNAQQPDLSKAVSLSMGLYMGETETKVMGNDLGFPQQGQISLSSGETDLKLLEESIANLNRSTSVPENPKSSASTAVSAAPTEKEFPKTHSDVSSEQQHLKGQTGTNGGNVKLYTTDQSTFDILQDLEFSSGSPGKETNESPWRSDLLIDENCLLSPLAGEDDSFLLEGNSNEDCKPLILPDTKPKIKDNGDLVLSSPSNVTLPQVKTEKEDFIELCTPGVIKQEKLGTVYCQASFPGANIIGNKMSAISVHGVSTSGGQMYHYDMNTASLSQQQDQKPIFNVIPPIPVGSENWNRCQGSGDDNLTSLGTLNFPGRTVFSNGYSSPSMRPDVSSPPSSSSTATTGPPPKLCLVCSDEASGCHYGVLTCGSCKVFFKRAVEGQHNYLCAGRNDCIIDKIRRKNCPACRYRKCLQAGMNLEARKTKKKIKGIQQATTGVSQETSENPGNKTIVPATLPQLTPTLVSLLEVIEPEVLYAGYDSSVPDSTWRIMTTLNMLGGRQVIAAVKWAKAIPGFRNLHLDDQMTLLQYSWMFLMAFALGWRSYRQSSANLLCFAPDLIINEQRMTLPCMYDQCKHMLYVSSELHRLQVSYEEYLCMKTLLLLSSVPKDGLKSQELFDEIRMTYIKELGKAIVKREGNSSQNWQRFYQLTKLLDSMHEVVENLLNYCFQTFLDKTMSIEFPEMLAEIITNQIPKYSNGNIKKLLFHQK

CCC(C)(C)CC
not listed: [16] | [17] | [18]
inactive: all other assays above

CCOC(=O)C1=C[C@]2(CC)CCCN3CCc4c(n1c1ccccc41)[C@@H]32
inactive: all assays above

CCC(Cl)CCC(Cl)C(Cl)CC(Cl)C(Cl)C(Cl)CCl (stereo not given)
not listed: [5] | [12] | [17]
inactive: all other assays above

CO[C@@H]1[C@H](OC(=O)/C=C/C=C/C=C/C=C/C(=O)O)CC[C@]2(CO2)[C@H]1[C@@]1(C)O[C@@H]1CC=C(C)C
not listed: [5] | [18]
inactive: all other assays above

Cc1oc(-c2ccccc2)nc1CCOc1cccc2c1ccn2CCC(=O)O
not listed: [3] | [8] | [12]
inactive: all other assays above

CCN(CC)CCOC(=O)C(c1ccccc1)C1CCCCC1 (stereo not given)
not listed: [5] | [18]
inactive: all other assays above

O=C(Cl)c1cc(C(=O)Cl)cc(C(=O)Cl)c1
not listed: [8] | [15] | [18]
inactive: all other assays above
